In PubChem BioAssay (NCATS) one finds Potency data, which are given here for 16 molecules.

The source made the active and inactive calls. A call without a number means that no potency is given here. Calls come from the whole dose curve; as a rule, active = well fitted curve in the direction sought with a large enough effect in the signal ratio, with a control signal flat (not every such curve was filed as active); inconclusive = small, poorly fitted or top-dose-only effect, or effect the other way, or a change in a side signal; inactive = no such curve, though single readings can be large or run the other way; the % refers to the signal ratio.

The target in the assay is Estrogen receptor (Homo sapiens) (UniProt P03372). As to the kind of experiment: qHTS assay for small molecule antagonists of estrogen receptor alpha signaling (AID 588513). To be noted: ER-alpha-UAS-bla HEK293, beta-lactamase ratio, antagonist mode; series mostly up to 76.9 µM. An excerpt: NIH Chemical Genomics Center [NCGC]
Sequence of Estrogen receptor (Homo sapiens) (P03372 whole entry, looked up): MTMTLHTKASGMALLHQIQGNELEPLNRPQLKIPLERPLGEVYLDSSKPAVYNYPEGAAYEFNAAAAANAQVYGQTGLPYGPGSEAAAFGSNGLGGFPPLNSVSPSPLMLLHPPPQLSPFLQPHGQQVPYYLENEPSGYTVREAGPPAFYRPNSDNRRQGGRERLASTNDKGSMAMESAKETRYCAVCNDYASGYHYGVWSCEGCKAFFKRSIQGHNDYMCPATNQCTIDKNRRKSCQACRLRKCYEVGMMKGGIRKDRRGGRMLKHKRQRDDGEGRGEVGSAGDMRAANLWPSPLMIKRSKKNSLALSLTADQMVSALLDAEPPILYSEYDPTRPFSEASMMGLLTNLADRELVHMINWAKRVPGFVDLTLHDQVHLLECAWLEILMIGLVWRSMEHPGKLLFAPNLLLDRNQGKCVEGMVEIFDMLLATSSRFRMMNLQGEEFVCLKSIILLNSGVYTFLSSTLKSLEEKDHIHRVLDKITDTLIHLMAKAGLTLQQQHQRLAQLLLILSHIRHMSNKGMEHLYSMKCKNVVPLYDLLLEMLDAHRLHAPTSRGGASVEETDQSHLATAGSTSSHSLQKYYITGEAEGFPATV
U.S. Environmental Protection Agency [EPA]
National Institutes of Environmental Health Sciences [NIEHS]
National Toxicology Program [NTP]
Estrogen receptor alpha (ER-alpha) is an important member of nuclear hormone receptors. ER-alpha plays important role in breast cancer as well as in other women's health issues. The majority of breast cancers is estrogen receptor (ER) positive and depends on estrogen for growth. There is also growing concern for some of environmental chemicals which may contribute the increasing the incidence of breast cancer. Therefore, it is important to understand the effect of environmental chemicals in ER-alpha signaling pathway.
NCGC Assay Protocol Summary
Using a beta-lactamase reporter-gene under control of the ER response element, a cell-based assay [ER-alpha-UAS-bla GripTiteTM cell-Based Assay from Invitrogen] was used to measure ER-alpha signaling pathway in antagonist mode. ER-alpha-UAS-bla-GripTite HEK 293 cells were used with assay medium containing 2% charcoal/dextran treated FBS, 0.1 mM NEAA and 1 mM sodium pyruvate. Cells were cultured in this assay medium overnight in the flasks before the assay. The assay was performed in clear bottom black Greiner 1536-well plates. 17-beta-estradiol was used as a positive control in the screen. Library compounds were measured for their ability to inhibit the reporter gene activity. Compounds were screened in a titration series in 1536-well format. […] Data was normalized relative to 17-beta-estradiol control (0.5nM, 100%), and DMSO only wells (basal, 0%). Concentration-response titration points for each compound were fitted to the Hill equation yielding concentrations of half-maximal inhibition (IC50) and maximal response (efficacy) values.
qHTS protocol for ER-alpha beta-lactamase assay in antagonist mode
[Step] [Parameter] [Value] [Description]
1. Reagent; 5 uL; 5000 cells/well
2. Incubation; 37 C for 4 hrs
- Dose response, Start 38uM, 1:2 dilutions with duplicates
- Two columns with 38 and 19uM (final) concentration.
5. Agonist (Stimulator); 1uL; 17-beta-estradiol at 0.5nM (final) concentration
6. Incubation; 37 C for 18 hrs
7. Detection reagent; 1 uL of CCF4-dye
8. Incubation; RT for 2 hrs
9. Detection; Fluorescence; Envision plate reader or Acumen plate reader
With `NNC(=O)c1ccncc1`, the Potency result is “inactive”.

For the molecule `O=C(O)c1cc(=O)[nH]c(=O)[nH]1`, the Potency entry was “inactive”. On to `COc1ccc2cc3[n+](cc2c1OC)CCc1cc2c(cc1-3)OCO2`, for which the Potency result is “inactive”. As for `C[C@]12C=CC(=O)C=C1CC[C@@H]1[C@@H]2C(=O)C[C@@]2(C)[C@H]1CC[C@]2(O)C(=O)CO`, the entry is “inactive”; as for `CC[C@H](C)C(=O)O[C@H]1C[C@@H](C)C=C2C=C[C@H](C)[C@H](CC[C@@H]3C[C@@H](O)CC(=O)O3)[C@H]21`, “inactive”.

On to `CC1=NN(c2ccccc2)C(=O)C1`, for which the Potency entry was “inactive”. In the case of `CC(=O)Oc1ccccc1C(=O)Nc1ncc([N+](=O)[O-])s1` it was “inactive”.

As for `Cc1ncc([N+](=O)[O-])n1CCO`, the Potency result was “inactive”. In the case of `N=C(N)c1ccc(OCCCCCOc2ccc(C(=N)N)cc2)cc1` it was “inactive”; in that of `CN(C)c1ccc(C(=C2C=CC(=[N+](C)C)C=C2)c2ccc(N(C)C)cc2)cc1`, 28.2 µM [inconclusive] (active); in that of `S=P(N1CC1)(N1CC1)N1CC1`, “inactive”. For `OC(Cn1cncn1)(Cn1cncn1)c1ccc(F)cc1F`, the Potency result is “inactive”. As for `Cc1nnc(NS(=O)(=O)c2ccc(N)cc2)s1`, the Potency result was “inactive”. As for `O=C(N[C@H](CO)[C@H](O)c1ccc([N+](=O)[O-])cc1)C(Cl)Cl`, the entry is “inactive”. In the case of `Cc1noc(NS(=O)(=O)c2ccc(N)cc2)c1C` it was “inactive”. As for `NC(N)=NC(N)=NCCc1ccccc1`, the entry is “inactive”.
